Data: PubChem BioAssay (NCATS)
Values joined by “and” are separate entries in the source; they are usually repeats but may differ in a detail not shown here. Equal values may be shown once. Results filed as inconclusive are left out. A call without a number means that no potency is given here. Active and inactive are the calls of the source. Calls follow the shape of the dose curve; as a rule, active = well fitted curve in the direction sought with a large enough effect; inconclusive = small, poorly fitted or top-dose-only effect, or another doubt; inactive = no such curve, though single readings can be large; an effect the other way counts as inactive or inconclusive.

Legend:
[1] = Primary qHTS for inhibitors of nuclear receptor binding SET domain protein 2 (NSD2) in an isogenic RCH-ACV NSD2 p.E1099K mutant (9B) (AID 1645876)
[2] = Primary qHTS for inhibitors of nuclear receptor binding SET domain protein 2 (NSD2) in an RCH-ACV wild type WT cells (2C) (AID 1645877)
Also: nearly all actives have a fitted effect of over 70% in size.
Potency is read from the fitted curve at half-maximal effect.

SMILES | Potency [1] | Potency [2]
CCN(CC)CCOC(=O)C(C)(c1ccccc1)c1ccccc1 | inactive | 
NCc1cccnc1 | inactive | inactive
COc1cc(C[C@@H](C)N)c(OC)cc1C | inactive | 
CN1[C@@H]2CC[C@H]1CC(OC(=O)c1cc(Cl)cc(Cl)c1)C2 (stereo partly specified) | inactive | 
Cc1ccc(N=CN(C)C=Nc2ccc(C)cc2C)c(C)c1 | inactive | inactive
CCOC(C(=O)OCCN(C)C)(c1ccccc1)c1ccccc1 | inactive | inactive
C=CCOC(Cn1ccnc1)c1ccc(Cl)cc1Cl (stereo unspecified) | 23.7 µM (active) | 
Clc1ccc(C(OCCN2CCCCC2)c2ccccc2)cc1 (stereo unspecified) | 26.6 µM (active) | 26.6 µM (active)
C[N+](C)(C)CCOC(=O)C(O)(c1ccccc1)c1ccccc1 | inactive | inactive
O=C(CCl)c1ccc(Cl)cc1Cl | inactive | inactive
CCOC(=O)c1cncn1C(C)c1ccccc1 (stereo unspecified) | inactive | inactive
C[C@]12C=CC(=O)C=C1CC[C@@H]1[C@@H]2CC[C@@]2(C)[C@H]1CC[C@]2(C)O | 23.7 µM (active) | 
Oc1c(Br)cc(Br)cc1Br | inactive | inactive
CN(C)C(=O)Oc1cc(OC(=O)N(C)C)cc(C(O)CNC(C)(C)C)c1 (stereo unspecified) | inactive | inactive
CC(CC(C(N)=O)(c1ccccc1)c1ccccc1)N(C)C (stereo unspecified) | inactive | inactive
C[C@H](CN1CCOCC1)C(C(=O)N1CCCC1)(c1ccccc1)c1ccccc1 | inactive | inactive
CC(C)[N+](C)(CCC(C(N)=O)(c1ccccc1)c1ccccc1)C(C)C | inactive | inactive
CN1C(=O)CN=C(c2ccccc2)c2cc([N+](=O)[O-])ccc21 | inactive | inactive
NC(=O)CN1CCCC1=O | inactive | inactive
COP(=O)(OC)C(O)C(Cl)(Cl)Cl (stereo unspecified) | inactive | inactive
CCN(CC)C(C)C(=O)c1ccccc1 (stereo unspecified) | inactive | inactive
CC(CC(C#N)(c1ccccc1)c1ccccc1)N(C)C (stereo unspecified) | 17.2 µM (active) | 
CCOC(=O)C(c1c(O)c2ccccc2oc1=O)c1c(O)c2ccccc2oc1=O | inactive | inactive
C[C@H]1CNCCc2ccc(Cl)cc21 | inactive | 
Cc1nnc2n1-c1sc(CCC(=O)N3CCOCC3)cc1C(c1ccccc1Cl)=NC2 | inactive | inactive

SMILES | Potency [1] | Potency [2]
COc1cc(N)c(Cl)cc1C(=O)NC1CN2CCC1CC2 (stereo unspecified) | inactive | inactive
COc1cc(CC(C)N)c(OC)cc1Br (stereo unspecified) | 10.1 µM (active) | 8.96 µM (active)
CCc1ccc(C2CCNCC2)cc1 | inactive | inactive
CCC(=O)OC1(c2ccccc2)CCN(C)CC1 | inactive | inactive
Nc1ccc(Cl)cc1C(=O)c1ccccc1F | inactive | 
COP(=S)(OC)Oc1ccc(S(N)(=O)=O)cc1 | inactive | inactive
CCC(=O)O[C@H]1CC[C@H]2[C@@H]3CCC4=CC(=O)CC[C@]4(C)[C@H]3CC[C@]12C | 23.7 µM (active) | 
Nc1ccc(N)cc1 | inactive | 
ClCCCN1CCN(c2cccc(Cl)c2)CC1 | inactive | 
O=C(O)c1nn(Cc2ccc(Cl)cc2Cl)c2ccccc12 | inactive | inactive
CCOC(=O)C1(c2ccccc2)CCN(CCc2ccc(N)cc2)CC1 | inactive | 
OC(c1ccccc1)(c1ccccc1)C1CCNCC1 | inactive | 
COc1ccc(CN2CCNCC2)c(OC)c1OC | inactive | 
Cc1ncc2n1-c1ccc(Cl)cc1C(c1ccccc1F)=NC2 | 23.7 µM (active) | 13.3 µM (active)
CC(C)C(Br)C(=O)NC(N)=O (stereo unspecified) | inactive | inactive
CN1C(=O)CN=C(c2ccccc2)c2cc(Cl)ccc21 | inactive | inactive
Cc1ccc([N+](=O)[O-])[c]2c1[O][Hg]2 | 0.0841 µM (active) | 0.168 µM (active)
CC1=C2[C@H]3OC(=O)[C@@H](C)[C@@H]3CC[C@@]2(C)C=CC1=O | inactive | inactive
C[C@@H]1C[C@@H]([C@H](O)CC2CC(=O)NC(=O)C2)C(=O)[C@@H](C)C1 | 211 nM (active) and 296 nM (active) | 188 nM (active) and 296 nM (active)
O=C(O)CCCCCCNC1c2ccccc2CCc2ccccc21 | inactive | inactive
CCS(=O)(=O)C(C)(C)S(=O)(=O)CC | inactive | inactive
CCOC(=O)NC(O)C(Cl)(Cl)Cl (stereo unspecified) | inactive | inactive
CC(C)NCC(O)c1ccc(N)c(C#N)c1 (stereo unspecified) | inactive | inactive
Nc1ccccc1C(=O)OCC(O)CO (stereo unspecified) | inactive | inactive
O=C1CN2CCOC2(c2ccccc2Cl)c2cc(Cl)ccc2N1 (stereo unspecified) | inactive | inactive
